Laboratory results: PubChem BioAssay AID1159580 (chemical genetic matrix, 2015)
Screen size: about 5,500 compounds; about 2,000 (36%) were called active. Inconclusive results (about 18%) are left out. Rule as the data show it: active = normalized growth mostly below about 0.91 (no sharp cut-off); inconclusive = no clear call, values can overlap the other calls; inactive = mostly above about 0.92. This is one part of the list.

Assay: chemical genetic growth profiling, strain panel (AID 1159580);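 also: tested at 20 µM; growth read once vehicle control cultures reached saturation at 30 °C; 1 = growth at the plate median or of vehicle wells; lower values mean less growth of the strain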
Conditions: S. cerevisiae deletion strains, growth OD

Measured: normalized growth

O=C(OC1Cc2c(O)cc(O)cc2OC1c1cc(=O)c(O)c2c(O)c(O)cc(C3Oc4cc(O)cc(O)c4CC3O)c2c1)c1cc(O)c(O)c(O)c1 (stereo not drawn)
active: locus YAL013W, strain DEP1, stronger effect = lower value 0.132 | locus YAL021C, strain ccr4, stronger effect = lower value 0.794 | locus YAL026C, strain drs2, stronger effect = lower value 0.856 | locus YBR009C, strain hhf1, stronger effect = lower value 0.901 | locus YBR023C, strain chs3, stronger effect = lower value 0.87 | locus YBR229C, strain ROT2, stronger effect = lower value 0.766 | locus YBR231C, strain swc5, stronger effect = lower value 0.819 | locus YCL029C, strain bik1, stronger effect = lower value 0.816 | locus YDL035C, strain GPR1, stronger effect = lower value 0.158 | locus YDL074C, strain BRE1, stronger effect = lower value 0.286 | locus YDL101C, strain DUN1, stronger effect = lower value 0.194 | locus YDL192W, strain arf1, stronger effect = lower value 0.747 | locus YDR069C, strain doa4, stronger effect = lower value 0.71 | locus YDR101C, strain arx1, stronger effect = lower value 0.91 | locus YDR137W, strain rgp1, stronger effect = lower value 0.844 | locus YDR150W, strain NUM1, stronger effect = lower value 0.651 | locus YDR162C, strain NBP2, stronger effect = lower value 0.0937 | locus YDR318W, strain mcm21, stronger effect = lower value 0.828 | locus YDR334W, strain swr1, stronger effect = lower value 0.873 | locus YDR388W, stronger effect = lower value 0.888 | locus YDR502C, strain sam2, stronger effect = lower value 0.645 | locus YEL061C, strain CIN8, stronger effect = lower value 0.417 | locus YER111C, strain swi4, stronger effect = lower value 0.885 | locus YER167W, strain BCK2, stronger effect = lower value 0.585 | locus YFR010W, strain ubp6, stronger effect = lower value 0.862 | locus YGL086W, strain mad1, stronger effect = lower value 0.795 | locus YGL173C, strain kem1, stronger effect = lower value 0.81 | locus YGL248W, strain PDE1, stronger effect = lower value 0.345 | locus YGL253W, strain hxk2, stronger effect = lower value 0.887 | locus YGR078C, strain PAC10, stronger effect = lower value 0.704 | locus YGR135W, strain pre9, stronger effect = lower value 0.67 | locus YGR229C, strain SMI1, stronger effect = lower value 0.0876 | locus YGR252W, strain gcn5, stronger effect = lower value 0.56 | locus YHR013C, strain ard1, stronger effect = lower value 0.805 | locus YHR027C, strain rpn1, stronger effect = lower value 0.812 | locus YHR030C, strain SLT2, stronger effect = lower value 0.59 | locus YHR079C, strain IRE1 (second series), stronger effect = lower value 0.864 | locus YHR129C, strain ARP1, stronger effect = lower value 0.536 | locus YHR142W, strain chs7, stronger effect = lower value 0.841 | locus YHR200W, strain rpn10, stronger effect = lower value 0.794 | locus YIL066C, strain RNR3, stronger effect = lower value 0.0947 | locus YIL073C, strain SPO22, stronger effect = lower value 0.159 | locus YJL095W, strain BCK1, stronger effect = lower value 0.154 | locus YJL134W, strain LCB3, stronger effect = lower value 0.732 | locus YJL164C, strain tpk1, stronger effect = lower value 0.868 | locus YJL166W, strain qcr8, stronger effect = lower value 0.883 | locus YJL187C, strain SWE1 (second series), stronger effect = lower value 0.0967 | locus YJR043C, strain POL32, stronger effect = lower value 0.203 | locus YJR075W, strain HOC1, stronger effect = lower value 0.58 | locus YKL190W, strain CNB1, stronger effect = lower value 0.126 | locus YKR001C, strain vps1, stronger effect = lower value 0.688 | locus YLR039C, strain RIC1, stronger effect = lower value 0.17 | locus YLR058C, strain SHM2, stronger effect = lower value 0.183 | locus YLR262C, strain YPT6 (second series), stronger effect = lower value 0.811 | locus YLR262C, strain YPT6, stronger effect = lower value 0.342 | locus YLR268W, strain sec22, stronger effect = lower value 0.609 | locus YLR330W, strain CHS5, stronger effect = lower value 0.708 | locus YLR342W, strain FKS1 (second series), stronger effect = lower value 0.263 | locus YLR357W, strain rsc2, stronger effect = lower value 0.744 | locus YLR371W, strain rom2, stronger effect = lower value 0.711 | locus YLR418C, strain cdc73, stronger effect = lower value 0.356 | locus YML016C, strain PPZ1, stronger effect = lower value 0.0879 | locus YML032C, strain rad52, stronger effect = lower value 0.879 | locus YMR058W, strain fet3, stronger effect = lower value 0.252 | locus YMR223W, strain ubp8, stronger effect = lower value 0.761 | locus YMR231W, strain pep5, stronger effect = lower value 0.866 | locus YMR307W, strain GAS1, stronger effect = lower value 0.339 | locus YNL067W, strain RPL9B, stronger effect = lower value 0.486 | locus YNL128W, strain TEP1, stronger effect = lower value 0.145 | locus YNL153C, strain GIM3, stronger effect = lower value 0.417 | locus YNL209W, strain ssb2, stronger effect = lower value 0.749 | locus YNL233W, strain BNI4, stronger effect = lower value 0.621 | locus YNR052C, strain pop2, stronger effect = lower value 0.648 | locus YOL006C, strain TOP1, stronger effect = lower value 0.139 | locus YOL147C, strain pex11, stronger effect = lower value 0.865 | locus YOR061W, strain CKA2, stronger effect = lower value 0.383 | locus YOR069W, strain VPS5, stronger effect = lower value 0.485 | locus YOR106W, strain vam3, stronger effect = lower value 0.657 | locus YOR136W, strain idh2, stronger effect = lower value 0.906 | locus YOR144C, strain elg1, stronger effect = lower value 0.915 | locus YOR184W, strain ser1, stronger effect = lower value 0.578 | locus YOR270C, strain vph1, stronger effect = lower value 0.638 | locus YOR290C, strain snf2, stronger effect = lower value 0.827 | locus YPL051W, strain arl3, stronger effect = lower value 0.827 | locus YPL241C, strain CIN2, stronger effect = lower value 0.636 | locus YPR167C, strain met16, stronger effect = lower value 0.878 | strain wtn01, stronger effect = lower value 0.667
inactive: locus YAL030W, strain snc1, stronger effect = lower value 0.971 | locus YBL061C, strain skt5, stronger effect = lower value 0.932 | locus YBR021W, strain FUR4, stronger effect = lower value 1.05 | locus YBR171W, strain sec66, stronger effect = lower value 0.972 | locus YBR279W, strain paf1, stronger effect = lower value 0.942 | locus YCL011C, strain gbp2, stronger effect = lower value 0.948 | locus YCL016C, strain dcc1, stronger effect = lower value 0.976 | locus YCL061C, strain MRC1, stronger effect = lower value 0.942 | locus YCL069W, strain vba3, stronger effect = lower value 0.986 | locus YCR088W, strain abp1, stronger effect = lower value 1 | locus YDL005C, strain med2, stronger effect = lower value 0.996 | locus YDL040C, strain nat1, stronger effect = lower value 1 | locus YDL185W, strain tfp1, stronger effect = lower value 0.92 | locus YDR001C, strain nth1, stronger effect = lower value 0.992 | locus YDR159W, strain sac3, stronger effect = lower value 1.06 | locus YDR195W, strain ref2 1.03 | locus YDR297W, strain sur2, stronger effect = lower value 0.966 | locus YDR335W, strain msn5, stronger effect = lower value 0.938 | locus YDR392W, strain spt3, stronger effect = lower value 0.939 | locus YEL003W, strain gim4, stronger effect = lower value 0.946 | locus YEL037C, strain rad23, stronger effect = lower value 0.946 | locus YEL061C, strain CIN8 (second series), stronger effect = lower value 0.992 | locus YER015W, strain faa2, stronger effect = lower value 0.93 | locus YER016W, strain bim1, stronger effect = lower value 0.968 | locus YER110C, stronger effect = lower value 1.01 | locus YER155C, strain BEM2 (second series), stronger effect = lower value 0.927 | locus YER155C, strain BEM2, stronger effect = lower value 0.982 | locus YGL078C, strain dbp3, stronger effect = lower value 1 | locus YGL167C, strain pmr1, stronger effect = lower value 0.969 | locus YGL227W, strain vid30, stronger effect = lower value 1 | locus YGL240W, strain doc1, stronger effect = lower value 1 | locus YHR094C, strain hxt1, stronger effect = lower value 0.982 | locus YIL125W, strain kgd1, stronger effect = lower value 0.995 | locus YIR030C, strain dcg1, stronger effect = lower value 0.956 | locus YJL092W, strain hpr5, stronger effect = lower value 0.992 | locus YJL095W, strain BCK1 (second series), stronger effect = lower value 0.96 | locus YJL115W, strain asf1, stronger effect = lower value 0.986 | locus YJL129C, strain trk1, stronger effect = lower value 1.04 | locus YJL154C, strain vps35, stronger effect = lower value 1 | locus YJL168C, strain set2, stronger effect = lower value 0.954 | locus YJL187C, strain SWE1, stronger effect = lower value 0.95 | locus YKL009W, strain mrt4, stronger effect = lower value 1.02 | locus YKL068W, stronger effect = lower value 0.996 | locus YKL085W, strain MDH1 (second series), stronger effect = lower value 0.994 | locus YKL085W, strain MDH1, stronger effect = lower value 0.994 | locus YKL160W, strain elf1, stronger effect = lower value 0.969 | locus YKR026C, strain gcn3, stronger effect = lower value 0.967 | locus YKR091W, strain srl3, stronger effect = lower value 1 | locus YLL001W, strain dnm1, stronger effect = lower value 0.967 | locus YLL026W, stronger effect = lower value 0.978 | locus YLL041C, strain sdh2, stronger effect = lower value 0.989 | locus YLR027C, strain aat2, stronger effect = lower value 0.955 | locus YLR102C, strain apc9, stronger effect = lower value 0.973 | locus YLR221C, strain rsa3, stronger effect = lower value 0.925 | locus YLR258W, strain gsy2, stronger effect = lower value 0.946 | locus YLR320W, strain mms22, stronger effect = lower value 0.927 | locus YLR342W, strain FKS1, stronger effect = lower value 0.929 | locus YLR370C, strain arc18, stronger effect = lower value 0.916 | locus YLR384C, strain iki3, stronger effect = lower value 0.971 | locus YML120C, strain ndi1, stronger effect = lower value 0.952 | locus YML124C, strain tub3, stronger effect = lower value 0.958 | locus YMR078C, strain ctf18, stronger effect = lower value 0.973 | locus YMR125W, strain sto1, stronger effect = lower value 1.03 | locus YMR129W, stronger effect = lower value 1 | locus YMR205C, strain PFK2, stronger effect = lower value 0.901 | locus YNL071W, strain lat1, stronger effect = lower value 1 | locus YNL248C, strain rpa49, stronger effect = lower value 0.986 | locus YNL250W, strain rad50, stronger effect = lower value 0.99 | locus YNL271C, strain bni1, stronger effect = lower value 0.963 | locus YNL298W, strain CLA4, stronger effect = lower value 1 | locus YNL307C, strain MCK1, stronger effect = lower value 0.93 | locus YNL322C, strain KRE1 (second series), stronger effect = lower value 1.02 | locus YNR049C, strain mso1, stronger effect = lower value 0.997 | locus YOL012C, strain htz1 0.293 | locus YOR001W, strain rrp6, stronger effect = lower value 0.962 | locus YOR070C, strain gyp1, stronger effect = lower value 0.938 | locus YOR080W, strain dia2, stronger effect = lower value 0.966 | locus YOR083W, strain WHI5, stronger effect = lower value 0.937 | locus YOR265W, strain rbl2, stronger effect = lower value 0.969 | locus YOR316C, strain cot1, stronger effect = lower value 0.958 | locus YPL078C, strain atp4, stronger effect = lower value 0.957 | locus YPL106C, strain sse1, stronger effect = lower value 0.872 | locus YPL240C, strain hsp82, stronger effect = lower value 0.97 | locus YPR119W, strain clb2, stronger effect = lower value 0.988 | locus YPR141C, strain kar3, stronger effect = lower value 0.993 | locus YPR163C, strain tif3, stronger effect = lower value 0.969
